DUSP3 inh: VHR1 phosphatase inhibitors, primary screen, biochemical, absorbance, uHTS; recombinant VHR phosphatase, pNPP absorbance; inhibition, % at 13.3 µM; actives 0.52% (n = 290,000); AID 1654, 2009; in the data active = inhibition above about 50%
Target sequence (P51452 whole entry, looked up): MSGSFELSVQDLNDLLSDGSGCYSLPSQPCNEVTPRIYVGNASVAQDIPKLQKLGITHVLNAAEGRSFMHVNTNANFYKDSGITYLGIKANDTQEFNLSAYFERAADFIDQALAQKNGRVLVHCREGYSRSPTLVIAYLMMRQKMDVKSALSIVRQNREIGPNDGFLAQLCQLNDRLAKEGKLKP
BJeLR lethal: MLPCN primary cell-based screen for lethality selective to Ras in HRASV12 cells; actives 0.17% (n = 300,000); inhibition, % (no concentration beside the values); BJeLR (HRASV12) viability, CellTiter-Glo ATP luminescence, 48 h; in the data active = inhibition above about 50%
MazF activator: activators of E. coli MazEF toxin-antitoxin RNase, primary screen, biochemical, fluorescence, uHTS; Endoribonuclease toxin MazF (Escherichia coli (strain K12)), P0AE70; FAM/BHQ RNA-DNA oligo cleavage fluorescence, 5 h; activation, % at 20 µM; actives 0.32% (n = 350,000); AID 504720, 2011; in the data active = activation above about 50%
Target sequence (P0AE70 whole entry, looked up): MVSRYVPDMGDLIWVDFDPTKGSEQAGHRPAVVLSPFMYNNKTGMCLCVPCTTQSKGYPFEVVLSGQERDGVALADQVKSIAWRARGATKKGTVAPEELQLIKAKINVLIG
Vc quorum ag: inducers of Vibrio cholerae quorum light production without autoinducers, primary screen, BH1578 luxS cqsA deficient, single point | activation, % at 18.7 µM | V. cholerae BH1578 lux reporter, luminescence, 6 h | AID 588436, 2011 | actives 0.16% (n = 350,000); in the data active = activation mostly above about 9.7%, no sharp cut-off
3CLpro inhibitor: SARS-CoV 3CLpro protease inhibitors, primary screen, biochemical, quenched FRET. Replicase polyprotein 1ab (Severe acute respiratory syndrome coronavirus), P0C6X7. recombinant SARS-CoV 3CLpro, quenched FRET peptide cleavage. inhibition, % at 6 µM. actives 0.14% (n = 290,000). AID 1706, 2009; in the data active = inhibition above about 12%
PfHsp40 yeast: rescue of yeast from PfHsp40 toxicity, primary screen, S. cerevisiae, ATP luminescence; actives 0.68% (n = 340,000); S. cerevisiae expressing PfHsp40, growth rescue; AID 504582, 2011; growth rescue, % at 12.5 µM; in the data active = growth rescue above about 28%, passing the limit was not always enough;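 note: yeast W303a lacking pdr1 and pdr3 grown in galactose medium; growth measured after three days at 30 °C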
* hit, by the source's call; i = inactive; x = not tested or not shown; ! = a repeat was not active. Most compounds without a hit are left out; they make up all but 1.7% or so of the library.

SMILES	DUSP3 inh	BJeLR lethal	MazF activator	Vc quorum ag	3CLpro inhibitor	PfHsp40 yeast
COc1ccc(-c2noc(N3CCC(C(=O)Nc4cc(OC)c(OC)c(OC)c4)CC3)n2)cc1	21	3	-9	i	-2	-1
CCCC(=O)NC(c1ccc(N(C)C)cc1)c1ccc2cccnc2c1O (configuration not stated)	19	38	3	i	0	410*
O=c1oc(-c2ccccc2)c(-c2ccccc2)c2ccccc12	x	x	4	i	x	0
O=C(NCCc1cccc(Cl)c1)C1CCC(=O)N(Cc2ccc(Cl)cc2)C1 (configuration not stated)	59*	3	-4	0	-2	-1
Nc1ccc2c(c1)C(=O)CCC2	x	x	-1	-10	x	x
CSc1ccc(S(=O)(=O)NC2CCCCCC2)cc1	-18	-12	1	i	-5	67*
COc1ccc(N2CC(C(=O)Nc3cccc(OC(C)C)c3)CC2=O)cc1 (configuration not stated)	12	-3	5	0	-1	2
OCCC1CN(Cc2cccn2-c2ccccn2)CCN1Cc1ccccc1 (configuration not stated)	0	-6	598*	-1	-5	1
O=C(c1ccco1)N1CCN(C(=O)c2cnn(-c3cccc(F)c3)c2C2CCNCC2)CC1	-4	0	10	0	-4	-1
O=C(CSC1=NNC(c2ccccn2)S1)Nc1ccc(C(F)(F)F)cc1 (configuration not stated)	10	-8	-4	i	-3	3
CC1(C(=O)NS(=O)(=O)c2ccc3c(c2)CCO3)CCN1C(=O)c1ccccc1CCc1ccccc1 (configuration not stated)	x	x	x	i	x	x
CCCCCc1cc(O)c2c(C)cc(=O)oc2c1	-1	8	5	i	4	56*
CCCCNc1c(-c2ccc(SC(C)CC)cc2)nc2cnccn12 (configuration not stated)	x	x	-18	i	x	860*
CCc1cc2cc3c(cc2nc1SCC(=O)Nc1nnc(C)s1)OCCO3	-2	-16	-15	-2	1	0
COc1ccc(OC)c(S(=O)(=O)ON2C(=O)c3ccccc3C2=O)c1	11	23	2	i	-1	1
O=C(CC(=O)c1c(F)cccc1Cl)c1ccccc1O	7	4	-5	-1	6	112*
O=C1CC(c2ccc(OCCCCCOc3ccc(C4CC(=O)NC4=O)cc3)cc2)C(=O)N1 (configuration not stated)	16	5	1	0	4	-1
Cc1nc(N)nc(N)c1/C=C/C(C)(C)c1ccc(Cl)cc1	-11	69*	2	0	0	151*
CCCN(CCC)CCCNC(=O)c1cn(-c2ccc(OC)cc2)c(=O)c2ccccc12	53*	-4	5	-1	-1	-1
C/C(CCc1ccccc1)=N\NC(=S)NCCc1ccccc1	50*	-7	-34	i	-1	4
C(#Cc1ccccc1)C[N+]1(CC#Cc2ccccc2)CCCCC1	6	7	57*	-2	1	1
CCCOc1ccc(/C=N/NC(=O)c2ccc3c(c2)OCO3)c(OCCC)c1	25	10	-3	-9	5	1
N#CCC(=O)NCC1(c2ccccc2)CCCC1	13	-7	14	25*	-1	1
CC(C)NC(=S)NCc1cccnc1	32	3	8	i	1	-1
O=C1CCCCc2cc(O)c(O)cc21	x	x	8	i	x	x
SMILES	DUSP3 inh	BJeLR lethal	MazF activator	Vc quorum ag	3CLpro inhibitor	PfHsp40 yeast
S=C(Nc1ccc(Cl)c(Cl)c1)NC1CCCCC1	11	-3	22	i	6	190*
CSCc1cc(N(C)c2ccccc2)nc(-c2ccccn2)n1	0	3	4	i	0	111*
COc1ccc(-c2cn(Cc3ccc(C(N)=O)cc3)c(-c3ccncc3)n2)cc1	x	x	3	i	x	-1
COc1cccc(N2CCN(c3nc(C)c(C)c(=O)[nH]3)CC2)c1	1	-1	1	-1	2	1
CNC(=O)NC(=O)CSc1ccc(S(=O)(=O)N2CCOCC2)cn1	x	x	0	1	x	33*
O=c1[nH]c(=O)n([C@H]2C[C@H](O)[C@@H](CO)O2)cc1F	5	93*	1	i	0	-1
Cc1cccc(OCC(=O)Nc2ccc(C(=O)NCc3cccnc3)cc2)c1	45	55*	x	x	2	x
O=c1[nH]cc(F)c(=O)[nH]1	-3	-8	6	i	-2	256*!
O=C(OCC(=O)N1CCOCC1)c1ccc(F)cc1Cl	11	4	6	0	-1	0
Cc1cn([C@H]2C[C@H](N=[N+]=[N-])[C@@H](CO)O2)c(=O)[nH]c1=O	16	-15	7	35*	-3	-1
O=C(CCN1C(=O)/C(=C\c2cccc(Br)c2)SC1=S)NCCCN1CCOCC1	16	85*	-1	0	4	-2
Cc1ccc(CNC(=O)C2COc3ccccc3O2)cc1 (configuration not stated)	15	3	-6	1	-3	103*
O=C(c1ccccc1)N1C(=O)C(c2ccccc2)Oc2ccccc21 (configuration not stated)	-14	7	-18	-1	1	234*
COc1ccc(S(=O)(=O)N(C)[C@H]2C[C@H]3c4cc(N5CCN(C)CC5)ccc4CCN3C(=O)[C@H]2[C@H](C)O)cc1	x	x	8	1	x	x
COc1cc(NC(=O)COC(=O)CNC(=O)c2ccc(Cl)cc2)c(C)cc1[N+](=O)[O-]	-1	1	10	0	-5	-1
Cc1cc2cc3c(cc2nc1SCC(=O)O)OCCO3	22	-8	7	-1	-5	-2
Cc1nn2c(=O)c3c4c(sc3nc2n1-c1ccccc1)COC(C)(C)C4	-17	1	0	0	0	x
CC(COc1ccccc1)N1CCC(CO)(Cc2ccccc2)CC1 (configuration not stated)	58*	-2	2	0	5	0

Bioassay records as filed in PubChem.
